Screens from PubChem BioAssay.
Only some compounds are listed: those with a hit (about 2.8% of all), similar ones and a draw of the others.
Shn3 inh set2 – reduction of Shn3 3'UTR firefly luciferase signal, primary screen, Schnurri-3 inhibitor project, cell-based, Clone20 osteoblasts, set 2. Clone20 osteoblast Shn3 3'UTR firefly luciferase, 24 h. inhibition, % at 12.5 µM. hit rate 0.52% among 360,000. AID 588674, 2011;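 active means mean inhibition of at least 75% with every replicate also reaching 75%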;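 further: 0% = median of neutral control wells and 100% = pilot-screen positive control compound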
PAX8 reporter – inhibitors of PAX8-driven TPO luciferase reporter, primary screen, RMG-I cells, single concentration. SteadyGlo, 24 h. inhibition, % at 12.6 µM. hit rate 1.2% among 360,000. AID 652154, 2013;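 active means mean replicate inhibition at least 60% with every replicate also reaching 60%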;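 further: luciferase light reporting Pax8 driven TPO promoter activity; plate controls were median of neutral control wells for no effect and mitoxantrone controls for full effect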
LMP1 NFkB inh – EBV LMP1-driven NF-kappaB luciferase reporter inhibitors, primary screen, cell-based, luminescence, single point | LMP1-induced NF-kappaB luciferase reporter cells | inhibition, % at 12.5 µM | hit rate 0.69% among 350,000; in the data active means inhibition above about 41%;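 further: 0% = neutral control wells and 100% = reference inhibitor control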
HIF-2a inh – HIF-2a reporter inhibitors, primary screen, luminescence, 786-0 RCC cells | 786-0 RCC cells HIF-2a reporter, luciferase luminescence, overnight | inhibition, % at 18.8 µM | hit rate 0.72% among 360,000;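 active means inhibition of the luminescence signal of 40% or more relative to plate controls, in a single-dose primary screen at 18.75 µM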
Peg3 promoter – Peg3 promoter-driven luciferase inhibitors, primary screen, cell-based, HeLa, luciferase luminescence. inhibition, % at 20 µM. HeLa PEG-Prom luciferase reporter, overnight. hit rate 1.7% among 360,000;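 active means inhibition of at least 50% at 20 µM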
MITF TRPM1 inh – inhibitors of MITF-dependent TRPM1 promoter reporter, primary screen, cell-based, SK-MEL-5, single point, luciferase. inhibition, % at 12.5 µM. hit rate 0.83% among 330,000. AID 488899, 2010. SK-MEL-5 TRPM1 promoter luciferase, 24 h;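 active means mean inhibition across replicates of 60% or more, whatever share of single replicates reaches that level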
An asterisk follows results filed as active; x = not tested or not shown; ! = a repeat was not active.

SMILES	Shn3 inh set2	PAX8 reporter	LMP1 NFkB inh	HIF-2a inh	Peg3 promoter	MITF TRPM1 inh
COC(=O)C[C@@H]1CC[C@@H]2[C@H](COc3ccc(NC(=O)c4ccccc4)cc3C(=O)N2C)O1	x	6	x	x	x	x
CN(C)CC#Cc1ccc([C@H]2[C@H](CO)N3C(=O)CN(C(=O)c4ccc(F)cc4)C[C@@H]23)cc1	x	-7	x	x	x	x
Cc1ccc(-n2c(Cl)c(Cl)nc(Cl)c2=O)cc1	96*	x	72*	94*	103*	95*
CC(NC(=O)C1CCN(CCOc2ccc(Cl)cc2)CC1)c1cccc2ccccc12 (centres undefined)	13	8	x	2	69*	x
O=c1[nH]c(NCc2ccccc2)nc2c1CCC2	-28	-8	-12	18	12	-9
C[C@H]1CN([C@@H](C)CO)C(=O)c2cccc(NC(=O)Nc3cccc4ccccc34)c2O[C@H]1CN(C)CC1CC1	x	90*	x	x	x	x
C[C@@H]1CN([C@@H](C)CO)C(=O)c2cc(NC(=O)Cc3cn(C)c4ccccc34)ccc2O[C@H]1CN(C)Cc1ccc2c(c1)OCO2	x	16	x	x	x	x
O=C1C(C=NCc2cccnc2)=C(O)c2ccccc21	-55	x	62*	-186	-205	-14
CSc1ccc(CN(C)C(=O)c2cccc(S(=O)(=O)N3CCN(Cc4ccccc4)CC3)c2)cc1	88*	21	13	9	11	28
Cc1nn(C)cc1C(=O)Nc1cc(Oc2ccc(Cl)cc2)cc([N+](=O)[O-])c1	0	x	-3	11	28	-3
CCOC(=O)N1CCN(S(=O)(=O)Cc2ccccc2)CC1	-11	x	-3	7	1	11
COc1cc(OC)cc(-c2nc3ccccc3c(=O)n2OC(=O)c2ccccc2C)c1	3	17	23	-10	53*	-3
NC(c1ccccc1)c1csc(NC(=O)NCC2CCCCC2)n1 (centres undefined)	11	4	x	-3	18	x
Oc1ccc(C[C@@H]2CNCCN2CCCCC2CCCCC2)cc1	9	-23	1	4	94*	-12
Cc1ccc(-c2ccc(CN3C(C(C)C)C(=O)N(Cc4cn(Cc5ccco5)nn4)CCS3(=O)=O)cc2)cc1 (centres undefined)	9	17	-8	26	56*	x
O=C(Nc1ccc2nc(N3CCOCC3)sc2c1)c1ccccc1	6	-28	-4	-88	-59	-1
O=C(c1cccs1)N1C[C@@H](O)[C@H](n2cc(C3CC3)nn2)C[C@@H]1c1ccccc1	11	2	-5	-5	11	x
C[C@@H]1CCCCO[C@@H](CN(C)CC2CCCCC2)[C@@H](C)CN([C@@H](C)CO)C(=O)c2cc(NC(=O)C3CCCCC3)ccc2O1	x	-9	x	x	x	x
Nc1cc2nsnc2cc1Br	72	x	2	24	41	70*
O=C(/C=C/c1cccc([N+](=O)[O-])c1)c1ccc([N+](=O)[O-])o1	97*	27	14	44*	100*	99*
COc1cc(/C=N/NC(=O)c2ccc(-c3ccccc3)cc2)cc(OC)c1OC	-16	80*	-1	-1	14	-5
COCCCNCCCOc1ccc(C(C)(C)c2ccccc2)cc1	-25	-1	-6	11	14	-22
CCOC(=O)c1c(-c2ccccc2)oc2ccc(OCC)cc12	9	-9	-6	-9	-12	-2
C[C@H]1CN([C@@H](C)CO)C(=O)c2cccc(NC(=O)Nc3ccc(F)cc3)c2O[C@H]1CN(C)S(=O)(=O)c1ccc(Cl)cc1	x	67*	x	x	x	x
CNc1ccc(/C=C2\COc3ccccc3C2=O)cc1[N+](=O)[O-]	-26	x	-14	-163	-154	-26
SMILES	Shn3 inh set2	PAX8 reporter	LMP1 NFkB inh	HIF-2a inh	Peg3 promoter	MITF TRPM1 inh
Cc1ccccc1N1CCN(c2ncnc3scc(-c4cccs4)c23)CC1	19	19	14	16	32	10
CN(C)S(=O)(=O)c1cccc(N=C2NN=C(c3ccccc3)CS2)c1	x	73*	x	x	x	x
COc1ccc(-c2csc(N(Cc3ccccc3)C(=O)COc3ccc(Cl)cc3)n2)cc1	-6	x	-4	8	70*	2
Cc1noc(C)c1NC(=O)Nc1cccc2c1O[C@H](CN(C)Cc1ccc(C(F)(F)F)cc1)[C@H](C)CN([C@@H](C)CO)C2=O	x	81*	x	x	x	x
CCC(NC(=O)Nc1nnc(C(F)(F)F)s1)(C(F)(F)F)C(F)(F)F	83	x	46*	27	33	47
Cc1c(C(=O)N2CCN(c3ccccc3)CC2)sc2ncnc(N3CCN(c4ccccn4)CC3)c12	15	0	14	13	56*	27
C[C@@H]1CCCCO[C@H](CN(C)S(=O)(=O)c2ccc(Cl)cc2)[C@@H](C)CN([C@@H](C)CO)C(=O)c2cc(NS(=O)(=O)c3ccc(F)cc3)ccc2O1	x	75*	x	x	x	x
NC(Cc1ccc(Cl)cc1)c1csc(Nc2cc(NCCCO)ncn2)n1 (centres undefined)	32	31	x	11	17	x
C[C@H]1CCCCO[C@H](CN(C)C(=O)C2CCCCC2)[C@@H](C)CN([C@@H](C)CO)C(=O)c2cc(NC(=O)Nc3ccc(F)cc3)ccc2O1	x	85*	x	x	x	x
O=C(c1cccnc1)N1C[C@H]2[C@@H](c3ccccc31)[C@H](CO)N2C(=O)Nc1ccccc1F	x	-3	x	x	x	x
COC(=O)C(CC#Cc1ccc2c(c1)[C@]1(C(=O)N2)[C@H](c2ccc(OCCO)cc2)N2[C@H](c3ccccc3)[C@H](c3ccccc3)OC(=O)[C@H]2[C@@H]1C(=O)NC[C@H](O)c1ccccc1)C(=O)OC	x	1	x	x	x	x
CCC1SC(C)C/C(=N/NC(N)=O)C1C (centres undefined)	-21	-4	-2	16	1	-2
C[C@@H]1CCCCO[C@@H](CN(C)Cc2ccc3c(c2)OCO3)[C@H](C)CN([C@@H](C)CO)C(=O)c2cc(NC(=O)Nc3ccccc3)ccc2O1	x	0	x	x	x	x
CC(C)CC(N)c1csc(NC(=O)NCCc2ccccc2)n1 (centres undefined)	-4	4	x	9	25	x
CCN(CC)CCCNc1ccc(-c2nnc(-c3ccc(OCC(C)C)cc3)o2)cn1	25	42	0	16	113*	77*
COc1ccc(C=C2CS(=O)(=O)CC(=Cc3ccc(OC)cc3)C2=O)cc1	71	77*	91*	86*	97*	x
C[C@H]1CCCCO[C@H](CN(C)CC2CCCCC2)[C@@H](C)CN([C@@H](C)CO)C(=O)c2cc(NC(=O)Nc3ccccc3)ccc2O1	x	69*	x	x	x	x
C/C(=N\Nc1cc(N2CCOCC2)ncn1)c1cccc([N+](=O)[O-])c1	-114	6	0	-68	102*	0
